Outcome and Potency data for 22 compounds are collected here from PubChem BioAssay (NCATS).

Results filed as inconclusive are left out. Values without a mark were called inactive. Calls of active or inactive are those of the source. Unless noted, calls come from the whole dose curve; as a rule, active = well fitted curve in the direction sought with a large enough effect; inconclusive = small, poorly fitted or top-dose-only effect, or another doubt; inactive = no such curve, though single readings can be large; an effect the other way counts as inactive or inconclusive.

A short description of assay [1]: qHTS to identify inhibitors of the type 1 interferon - major histocompatibility complex class I in skeletal muscle: primary screen against the NCATS Pharmaceutical Collection (AID 1347407).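 Note: luminescence of HiBiT knocked into endogenous HLA-B as interferon-induced MHC class I level.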 Put shortly:
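HLA-B HiBiT myoblasts, dexamethasone-free growth medium + 4 ng/ml IFN-b; compounds pinned 1 h after seeding, […] from 46 uM; 24 h, 37 C, 5% CO2; lytic HiBiT detection, 10 min RT, luminescence.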
(In general: In qHTS, concentration-response curves come from the screen itself.)

Assay [2] deals with Protein phosphatase 1D (Homo sapiens) (UniProt O15297). The experiment in a line: RapidFire Mass Spectrometry qHTS Assay for Modulators of WT P53-Induced Phosphatase 1 (WIP1) (AID 1347424). Note: series mostly up to about 63 µM. The procedure, abridged:
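RapidFire MS readout of dephosphorylated VEPPL-S-QETFS product, with 1 uM isotope-labelled peptide standard. Reaction: 10 nM WIP1, 2 uM phosphopeptide substrate, 5 min, room temperature, after 1 h compound preincubation; stopped with 0.5% formic acid.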

Assay [3] has the same target. The experiment in a line: Rhodamine-PBP qHTS Assay for Modulators of WT P53-Induced Phosphatase 1 (WIP1) (AID 1347425). Put shortly:
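The read-out is the change in Rhodamine-PBP fluorescence (f1 - f0, ex 525/em 598 nm) as Pi is released, read each minute for 11 min. Final reaction: 5 nM WIP1, 10 uM phosphopeptide VEPPL-pS-QETFS, 10 uM Rh-PBP, 50 mM Tris-HCl pH 7.5, 30 mM MgCl2. Compound was preincubated with enzyme for 1 hour at room temperature.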

Assay [4] in a line: Primary qHTS for inhibitors of La Crosse Virus (LACV) - induced cell death in SH-SY5Y cells (AID 1508616).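 Note: top concentration of the series differs between compounds; higher means more rescue of cells from virus-induced death.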 Put shortly: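 Cytopathicity rescue screen: compounds pinned onto SH-SY5Y cells, which are then infected with LACV (MOI 0.01) and held 6 days at 37C. Percent activity is scaled between infected DMSO control and uninfected DMSO control.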
Assay [5] deals with Calcium and integrin-binding protein 1 (Homo sapiens) (UniProt Q99828). The experiment in a line: Primary qHTS for Identification of Calcium Integrin Binding Protein 1 (CIB1) Competitor (AID 1508620). Note: top concentration of the series differs between compounds. The procedure, abridged: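 Fluorescence polarization competition: GST-tagged CIB1 (1 uM final) preincubated with compound 15 min at room temperature, then FITC-labelled alphaIIb peptide (100 nM final) added. After 15 min at room temperature, polarization read at Ex 480/Em 540.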

Assay [6] is described as follows: Primary qHTS for small molecule stabilizers of the endoplasmic reticulum resident proteome: Secreted ER Calcium Modulated Protein (SERCaMP) assay (AID 1508630). Put shortly: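 The SH-SY5Y reporter protocol was run at 3 concentrations up to 38.3 uM (primary) or 11 concentrations (follow-up): 16 h compound, 100 nM thapsigargin for 4 h, then extracellular luciferase luminescence.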

Assay [7] can be described thus: A High-Content qHTS Against Drug Library for the Identification of Small Molecules that Inhibit DYT1 Early Onset Primary Dystonia-Associated Cell Pathology (AID 1645839; calls by dose curve; note: series mostly up to about 46 µM). Put shortly:
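Cells were seeded and left for 24 h, then dosed with compound alongside tetracycline induction of mutant EGFP-TorsinA. They were incubated for 48 h, fixed in 4% paraformaldehyde, permeabilized and imaged for mislocalization (%pathology) and cell count.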

The target in assay [8] is Cytochrome P450 2D6 (Homo sapiens) (UniProt P10635). Put plainly: Cytochrome P450 family 2 subfamily D member 6 (CYP2D6) small molecule antagonists: luciferase biochemical (cell-free) qHTS assay (AID 1645840; active = well fitted curve in the direction sought with a large enough effect in the repeat runs; an effect the other way counts as inactive or inconclusive; note: nearly all actives have a fitted effect of over 55% in size; note: potency is the fitted concentration of half-maximal effect). Put shortly:
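P450-Glo CYP2D6 system: proluciferin substrate converted by enzyme to luciferin, read by luminescence proportional to activity. Enzyme-substrate mix with compound 10 min at room temperature, then NADPH regeneration 1 h before detection reagent.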

The target of assay [9] is Cytochrome P450 2C9 (Homo sapiens) (UniProt P11712). Put plainly: Cytochrome P450 family 2 subfamily C member 9 (CYP2C9) small molecule antagonists: luciferase biochemical (cell-free) qHTS assay (AID 1645842; active = well fitted curve in the direction sought with a large enough effect in the repeat runs; an effect the other way counts as inactive or inconclusive; note: nearly all actives have a fitted effect of over 55% in size; note: potency is the fitted concentration of half-maximal effect). Put shortly:
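P450-Glo CYP2C9 system: proluciferin substrate with enzyme in mix containing 0.4% BSA, 10 min at room temperature, then NADPH regeneration solution added and incubated 1 h at 37C. Detection reagent stopped reaction; luminescence read after 20 min as RLU.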

Assay [10] in a line: Primary qHTS for inhibitors of nuclear receptor binding SET domain protein 2 (NSD2) in an isogenic RCH-ACV NSD2 p.E1099K mutant (9B) (AID 1645876). Note: nearly all actives have a fitted effect of over 70% in size.
Assay [11] in a line: Primary qHTS for inhibitors of nuclear receptor binding SET domain protein 2 (NSD2) in an RCH-ACV wild type WT cells (2C) (AID 1645877). Note: nearly all actives have a fitted effect of over 70% in size.

Sequence of Protein phosphatase 1D (Homo sapiens) (O15297 whole entry, looked up): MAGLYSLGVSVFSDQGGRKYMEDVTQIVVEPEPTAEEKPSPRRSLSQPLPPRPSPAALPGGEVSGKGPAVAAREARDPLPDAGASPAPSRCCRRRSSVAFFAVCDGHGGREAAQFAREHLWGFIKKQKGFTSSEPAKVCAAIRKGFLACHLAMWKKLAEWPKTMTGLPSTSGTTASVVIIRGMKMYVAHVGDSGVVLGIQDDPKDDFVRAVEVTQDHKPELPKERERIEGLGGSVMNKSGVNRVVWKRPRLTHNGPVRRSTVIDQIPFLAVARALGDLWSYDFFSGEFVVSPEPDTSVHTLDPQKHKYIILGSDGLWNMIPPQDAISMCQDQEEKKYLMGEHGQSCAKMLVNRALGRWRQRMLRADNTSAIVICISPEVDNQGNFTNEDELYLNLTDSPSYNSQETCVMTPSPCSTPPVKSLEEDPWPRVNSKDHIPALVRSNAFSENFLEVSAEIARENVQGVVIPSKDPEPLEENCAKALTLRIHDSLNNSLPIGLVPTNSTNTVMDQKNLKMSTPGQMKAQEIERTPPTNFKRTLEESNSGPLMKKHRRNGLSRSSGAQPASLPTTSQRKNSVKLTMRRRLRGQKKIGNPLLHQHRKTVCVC
Sequence of Calcium and integrin-binding protein 1 (Homo sapiens) (Q99828 whole entry, looked up): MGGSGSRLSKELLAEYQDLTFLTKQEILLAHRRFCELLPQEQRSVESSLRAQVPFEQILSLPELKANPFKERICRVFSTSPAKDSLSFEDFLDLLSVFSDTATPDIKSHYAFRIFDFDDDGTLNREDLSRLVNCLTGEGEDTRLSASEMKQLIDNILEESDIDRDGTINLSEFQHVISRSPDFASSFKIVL
Sequence of Cytochrome P450 2C9 (Homo sapiens) (P11712 whole entry, looked up): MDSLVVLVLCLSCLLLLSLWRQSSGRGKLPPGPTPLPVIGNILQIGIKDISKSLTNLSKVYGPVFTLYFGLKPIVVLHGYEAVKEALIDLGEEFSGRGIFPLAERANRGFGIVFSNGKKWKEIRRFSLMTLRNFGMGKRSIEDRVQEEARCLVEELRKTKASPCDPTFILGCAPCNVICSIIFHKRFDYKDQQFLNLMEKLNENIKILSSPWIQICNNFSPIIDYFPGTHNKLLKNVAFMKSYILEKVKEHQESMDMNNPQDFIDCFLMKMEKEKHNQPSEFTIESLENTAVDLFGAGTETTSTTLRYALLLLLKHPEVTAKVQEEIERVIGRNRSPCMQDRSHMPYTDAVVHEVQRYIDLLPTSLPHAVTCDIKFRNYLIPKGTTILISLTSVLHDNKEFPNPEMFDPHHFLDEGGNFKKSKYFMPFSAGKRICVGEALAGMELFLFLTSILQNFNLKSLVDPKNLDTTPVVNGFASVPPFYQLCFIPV
Sequence of Cytochrome P450 2D6 (Homo sapiens) (P10635 whole entry, looked up): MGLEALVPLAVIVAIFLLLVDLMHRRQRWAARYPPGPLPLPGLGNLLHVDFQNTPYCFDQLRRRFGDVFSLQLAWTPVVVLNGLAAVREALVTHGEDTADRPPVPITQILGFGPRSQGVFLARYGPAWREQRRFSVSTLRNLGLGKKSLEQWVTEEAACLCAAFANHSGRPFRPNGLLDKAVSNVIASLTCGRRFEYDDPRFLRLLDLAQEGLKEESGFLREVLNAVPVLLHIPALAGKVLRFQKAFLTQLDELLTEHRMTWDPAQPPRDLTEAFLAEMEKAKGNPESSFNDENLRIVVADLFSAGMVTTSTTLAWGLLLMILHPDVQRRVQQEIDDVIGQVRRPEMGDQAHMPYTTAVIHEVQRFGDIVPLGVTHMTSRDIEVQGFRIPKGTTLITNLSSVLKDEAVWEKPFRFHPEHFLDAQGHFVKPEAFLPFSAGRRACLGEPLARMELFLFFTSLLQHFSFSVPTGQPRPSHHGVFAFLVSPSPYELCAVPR

Regarding `CC1CCN(CCCC(=O)c2ccc(F)cc2)CC1`, the compound was classed as inactive in assay [1], in [2], in [3], in assay [4], in assay [5] and in assay [6]. Further, the Potency entry in assay [7], in assay [9], in assay [10] and in assay [11] was “inactive” throughout. The Potency in assay [8] is 0.195 µM (active).

Regarding `Cc1cc(O)cc(C)c1Cl`, the call in assay [1], in assay [2], in [3], in assay [4], in assay [5] and in [6] was inactive. Besides, the Potency entry in assay [7], in assay [8], in [9], in assay [10] and in assay [11] was “inactive” in each case.

Turning to `C=CCSCC1Nc2cc(Cl)c(S(N)(=O)=O)cc2S(=O)(=O)N1` (configuration not stated), the outcome in assay [1], in assay [2], in [3], in assay [4], in assay [5] and in assay [6] was inactive. In addition, the Potency result in assay [7], in assay [8], in assay [10] and in [11] was “inactive” in each case. In assay [9], the Potency is 8.49 µM (active).

Turning to `O=C(Cn1ccnc1[N+](=O)[O-])NCCO`, the result in assay [1], in assay [2], in [3], in assay [4], in [5] and in [6] was inactive. Besides, the Potency entry in assay [7], in assay [8], in assay [9], in [10] and in assay [11] was “inactive” each time.

`CCN(CC)CCc1nc(-c2ccccc2)no1`: the call in assay [1], in assay [2], in [3], in assay [4], in assay [5] and in [6] was inactive. Moreover, the Potency result in assay [7], in [8], in [9], in assay [10] and in assay [11] was “inactive” in each case.

`Nc1ccc(C(=O)Oc2ccccc2)c(O)c1`: the result in assay [1], in [2], in [3], in assay [4], in assay [5] and in assay [6] was inactive. Moreover, the Potency result in assay [7], in assay [8], in assay [10] and in [11] was “inactive” throughout.

Take `Cn1c([N+](=O)[O-])cnc1COC(N)=O`: the call in assay [1], in [2], in assay [3], in [4], in assay [5] and in [6] was inactive. The Potency result in assay [7], in [8], in assay [9], in [10] and in [11] was “inactive” each time.

As to `CN/C(=C\[N+](=O)[O-])NCCSCc1csc(CN(C)C)n1`, the compound was called inactive in assay [1], in [2], in assay [3], in assay [4], in [5] and in assay [6]. For the same compound, the Potency result in assay [7], in [8], in assay [9], in assay [10] and in assay [11] was “inactive” throughout.

Consider `CCCCCCCC(=O)OCC(COC(=O)CCCCCCC)OC(=O)CCCCCCC`, for which the result in [1], in assay [2], in assay [3], in [4], in assay [5] and in assay [6] was inactive. The Potency entry in assay [7], in [8], in [9], in [10] and in assay [11] was “inactive” throughout.

On to `C/C(=C(\CCO)SS/C(CCO)=C(\C)N(C=O)Cc1cnc(C)nc1N)N(C=O)Cc1cnc(C)nc1N`, for which the call in assay [1], in assay [2], in assay [3], in assay [4], in [5] and in assay [6] was inactive. Also, the Potency entry in assay [7], in assay [9], in assay [10] and in [11] was “inactive” each time.

With `CC(C(=O)O)c1ccc2c(c1)Cc1cccnc1O2` (configuration not stated), the outcome in [1], in assay [2], in assay [3], in assay [4], in assay [5] and in [6] was inactive. The Potency entry in assay [7], in assay [8], in assay [9], in [10] and in [11] was “inactive” in each case.

`O=C(O)c1ccccc1C(=O)Nc1ccc(S(=O)(=O)Nc2nccs2)cc1`: the outcome in assay [1], in assay [2], in [3], in assay [4], in assay [5] and in [6] was inactive. The Potency result in assay [7], in assay [8], in assay [9], in [10] and in assay [11] was “inactive” each time.

For the compound `CN(C/C=C/C#CC(C)(C)C)Cc1cccc2ccccc12`, the call in assay [1], in assay [2], in assay [3], in assay [4], in [5] and in assay [6] was inactive. Besides, the Potency result in assay [7], in assay [10] and in assay [11] was “inactive” in each case. Also, the Potency in assay [8] was 0.0347 µM (active).

On to `CC[N+](CC)(CC(=O)Nc1c(C)cccc1C)Cc1ccccc1`, for which the call in assay [1], in [2], in assay [3], in assay [4], in assay [5] and in assay [6] was inactive. Further, the Potency result in assay [7], in assay [8], in assay [9], in assay [10] and in assay [11] was “inactive” throughout.

Take `C=CCN1C[C@H](C(=O)N(CCCN(C)C)C(=O)NCC)C[C@@H]2c3cccc4[nH]cc(c34)C[C@H]21`: the compound was classed as inactive in assay [1], in [2], in [3], in [4], in [5] and in [6]. The Potency entry in assay [7], in [9], in [10] and in assay [11] was “inactive” in each case. Also, the Potency in assay [8] is 1.55 µM (active).

As to `CCOC(=O)c1cccnc1`, the outcome in assay [1], in [2], in assay [3], in assay [4], in [5] and in assay [6] was inactive. In addition, the Potency entry in assay [7], in [8], in assay [9], in assay [10] and in [11] was “inactive” throughout.

`CCOc1ccc(C(=O)OCCN(CC)CC)cc1`: the compound was called inactive in assay [1], in assay [2], in assay [3], in assay [4], in [5] and in [6]. Further, the Potency entry in [7], in [9], in assay [10] and in assay [11] was “inactive” throughout. Also, the Potency in [8] was 2.72 µM (active).

Turning to `O=c1[nH]c(=O)c2ccccc2o1`, the outcome in assay [1], in [2], in assay [3], in assay [4], in [5] and in assay [6] was inactive. Besides, the Potency result in assay [7], in [8], in assay [9], in [10] and in assay [11] was “inactive” in each case.

For the compound `CCCCCC(N)=O`, the compound was called inactive in [1], in [2], in assay [3], in [4], in assay [5] and in assay [6]. The Potency entry in [7], in assay [8], in assay [9], in assay [10] and in [11] was “inactive” throughout.

As for `Cc1cccc(C)c1NC(=O)CC12CCCN1CCC2`, the outcome in assay [1], in assay [2], in assay [3], in assay [4], in assay [5] and in assay [6] was inactive. Further, the Potency result in assay [7], in [8], in assay [9], in [10] and in [11] was “inactive” throughout.

Turning to `O=C(CCBr)N1CCN(C(=O)CCBr)CC1`, the compound was classed as inactive in assay [1], in assay [2], in [3], in [4], in assay [5] and in assay [6]. The Potency entry in [7], in assay [9] and in assay [10] was “inactive” throughout.

For the compound `CC(=O)OCC(COC(C)=O)OC(C)=O`, the result in [1], in assay [2], in assay [3], in assay [4], in assay [5] and in assay [6] was inactive. Also, the Potency entry in [7], in [8], in [9], in assay [10] and in [11] was “inactive” throughout.
